Data on 9 compounds can be found in PubChem BioAssay (NCI).

Each structure is given as a SMILES string. Compounds without any hit were thinned out: in the full panel of roughly 83,000, 20% have a hit.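 Step 1: grow cells in 96-well plates. Step 2: add test compound at a single concentration. Step 3: incubate 48 h. Step 4: record percent growth.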 Unmarked numbers belong to inactive results. Activity calls are given as the source filed them. Rule for the calls: active = growth percent below 10; inactive = the rest.

Assay in all cases: NCI-60 one-dose screen, 48 h (100 = growth as untreated, 0 = no growth, -100 = all killed)
In one test the test system is SK-MEL-2 melanoma. Particulars: 10 µM unless noted.
The next test deals with SN12C renal. Particulars: 10 µM unless noted.
The next test has as its system UO-31 renal. Particulars: 10 µM unless noted.
Another test concerns TK-10 renal. Conditions: 10 µM unless noted.
Another test concerns ACHN renal. Particulars: 10 µM unless noted.
In a further test the test system is A498 renal. Conditions: 10 µM unless noted.
A further test deals with CCRF-CEM leukemia. Particulars: 10 µM unless noted.
The next test has as its system MOLT-4 leukemia. Conditions: 10 µM unless noted.
The subject of another test is SR leukemia. Particulars: 10 µM unless noted.
The subject of the next test is RPMI-8226 leukemia. Particulars: 10 µM.
In a further test the test system is OVCAR-8 ovarian. Particulars: 10 µM unless noted.
The test system of a further test is OVCAR-5 ovarian. Conditions: 10 µM unless noted.
The next test concerns OVCAR-4 ovarian. Conditions: 10 µM unless noted.
The next test deals with SK-OV-3 ovarian. Particulars: 10 µM.
A further test deals with IGROV1 ovarian. Particulars: 10 µM unless noted.
The next test concerns OVCAR-3 ovarian. Particulars: 10 µM unless noted.
The next test deals with HS 578T breast. Conditions: 10 µM unless noted.
The next test has as its system CAKI-1 renal. Particulars: 10 µM unless noted.
In the next test the test system is NCI/ADR-RES ovarian. Particulars: 10 µM unless noted.

As for `COc1ccc(C2OCC(C)(C)CO2)cc1OC`, the growth with SK-MEL-2 melanoma was 106%; with SN12C renal, 98.5%; in the test on UO-31 renal, 89.8%; in the test on TK-10 renal, 109%; in the test on ACHN renal, 107%; in the test on A498 renal it was 115%. In addition, the growth in the test with CCRF-CEM leukemia is 94.3%; in the test with MOLT-4 leukemia, 100%; in the test with SR leukemia it was 100%; in the test on RPMI-8226 leukemia, 95.6%; in the test on OVCAR-8 ovarian, 105%; with OVCAR-5 ovarian, 100%. The growth was 104% in the test on OVCAR-4 ovarian; 107% in the test on SK-OV-3 ovarian; 139% in the test with IGROV1 ovarian; 117% with OVCAR-3 ovarian; 109% in the test with HS 578T breast.

`COc1ccc(-c2c3c(N)c4c(nc3nc3c2c(C)nn3-c2ccccc2)CCCC4)cc1`: the growth in the test on SK-MEL-2 melanoma is 101%; with SN12C renal, 93.4%; in the test on UO-31 renal it was 68.9%; with TK-10 renal, 86.8%; with CAKI-1 renal it was 83.9%; in the test with A498 renal, 78.7%. The growth in the test with CCRF-CEM leukemia is 23.2%; in the test on MOLT-4 leukemia, 23.6%; in the test on SR leukemia, -25.8% (active); in the test with RPMI-8226 leukemia, -37.5% (active); with OVCAR-8 ovarian, 83.1%; in the test on OVCAR-5 ovarian it was 90.1%. Also, the growth in the test on OVCAR-4 ovarian is 45.1%; in the test on SK-OV-3 ovarian, 103%; in the test with IGROV1 ovarian, 90.1%; in the test on OVCAR-3 ovarian, 88.8%; in the test on HS 578T breast, 92.5%; with NCI/ADR-RES ovarian, 86.6%.

As to `CCC(C)Oc1cc(/C=N/NC(=O)c2cnn3c2NC(c2ccccc2)C3)ccc1OC` (configuration not stated), the growth in the test on SK-MEL-2 melanoma is 35.6%; with SN12C renal, 47%; in the test with UO-31 renal it was 53.8%; in the test with TK-10 renal, 70.7%; in the test on CAKI-1 renal it was 35.9%; with CCRF-CEM leukemia, 23.1%. In addition, the growth with MOLT-4 leukemia was 24.9%; in the test on RPMI-8226 leukemia, 45.7%; in the test on OVCAR-8 ovarian it was 47.2%; in the test with OVCAR-5 ovarian it was 61.3%; with OVCAR-4 ovarian it was 48.3%; in the test on IGROV1 ovarian it was 48.1%. The results for the growth in the test on OVCAR-3 ovarian, with HS 578T breast and in the test with NCI/ADR-RES ovarian were 2.52% (active), -15.1% (active) and 18.6%, respectively.

`COc1ccc(-c2c(-c3cc4c(c(OC)c3OC)OCO4)noc2N)cc1`: the growth in the test on SK-MEL-2 melanoma is 63%; in the test on SN12C renal, 44.4%; in the test on UO-31 renal it was 57.4%; with TK-10 renal it was 66.3%; in the test on CAKI-1 renal, 37.6%; with A498 renal, 35.8%. Moreover, the growth is 11.7% in the test on CCRF-CEM leukemia; 36.6% in the test with MOLT-4 leukemia; 10.9% in the test on SR leukemia; 17.3% in the test on RPMI-8226 leukemia; 32.1% in the test on OVCAR-8 ovarian; 55% in the test on OVCAR-4 ovarian. Moreover, the growth in the test on SK-OV-3 ovarian was 16.2%; with IGROV1 ovarian, 46.3%; with OVCAR-3 ovarian it was -38.1% (active); in the test with HS 578T breast it was 16%; with NCI/ADR-RES ovarian, 2.53% (active).

Regarding `FC(F)(F)c1cc(CNc2nc(Cl)ncc2Br)cc(C(F)(F)F)c1`, the growth is 83.6% in the test with SK-MEL-2 melanoma; 89.3% with SN12C renal; 67.1% with UO-31 renal; 94% with TK-10 renal; 76.5% with CAKI-1 renal; 80.2% with A498 renal. Moreover, the growth in the test with CCRF-CEM leukemia is 81.4%; in the test on MOLT-4 leukemia, 82.4%; with SR leukemia, 38.2%; in the test with RPMI-8226 leukemia it was 70.9%; with OVCAR-8 ovarian it was 91.5%; with OVCAR-5 ovarian, 96.6%. Further, the growth was 98.5% in the test on OVCAR-4 ovarian; 81.1% in the test with SK-OV-3 ovarian; 75% with IGROV1 ovarian; 85.6% in the test with OVCAR-3 ovarian; 54.5% in the test with HS 578T breast; 92.7% in the test on NCI/ADR-RES ovarian.

With `CCOC(=O)c1[nH]c2cc(Cl)ccc2c1[C@@H](C(=O)NC(C)(C)C)N(CC)C(=O)CCCCC#Cc1cccc2c1CN(C1CCC(=O)NC1=O)C2=O` (some centres not stated), the growth in the test with SK-MEL-2 melanoma was -13.2% (active); in the test with SN12C renal, 24.4%; in the test on UO-31 renal it was 0.0319% (active); in the test on TK-10 renal, 34.3%; in the test with CAKI-1 renal it was 7.95% (active); in the test on CCRF-CEM leukemia, 13.7%. Further, the growth in the test on MOLT-4 leukemia was 10.1%; in the test with SR leukemia, 12.7%; in the test with RPMI-8226 leukemia it was 7.28% (active); in the test with OVCAR-8 ovarian, 10.9%; in the test with OVCAR-4 ovarian it was 13.2%; in the test with IGROV1 ovarian it was 8.84% (active). Besides, the growth in the test with OVCAR-3 ovarian was 8.96% (active); in the test on HS 578T breast, -12.6% (active).

With `C[C@@H](Oc1cc(-c2cnn(C3CC4(CNC4)C3)c2)cnc1N)c1c(Cl)ccc(F)c1Cl`, the growth in the test on SK-MEL-2 melanoma was 32.6%; in the test on SN12C renal, 22.9%; in the test with UO-31 renal, 51.5%; with ACHN renal, 48.6%; with CAKI-1 renal, 65.7%; in the test with A498 renal it was 24%. Besides, the growth in the test on CCRF-CEM leukemia was 24%; with MOLT-4 leukemia, 0.522% (active); in the test on SR leukemia, -24.6% (active); with RPMI-8226 leukemia, 27.7%; in the test on OVCAR-8 ovarian, 48.9%; in the test with OVCAR-5 ovarian, 38.1%. Moreover, the growth with OVCAR-4 ovarian was 48.2%; in the test with SK-OV-3 ovarian it was 66.3%; with IGROV1 ovarian, 64.2%; in the test with OVCAR-3 ovarian, 63.2%; in the test on HS 578T breast, 41.6%; in the test with NCI/ADR-RES ovarian, 91.3%.

Regarding `C(=C\c1ccccc1)/CN1CCN(C(c2ccccc2)c2ccccc2)CC1`, the growth in the test with SK-MEL-2 melanoma was 104%; with SN12C renal, 90.4%; in the test on UO-31 renal, 70.5%; in the test with TK-10 renal, 110%; with ACHN renal, 95.1%; in the test on A498 renal, 69.5%. In addition, the growth in the test on CCRF-CEM leukemia was 94.4%; in the test with MOLT-4 leukemia it was 90.2%; in the test on RPMI-8226 leukemia, 77.1%; in the test on OVCAR-8 ovarian it was 85.7%; in the test with OVCAR-5 ovarian it was 101%; with OVCAR-4 ovarian it was 87.1%. The growth in the test with SK-OV-3 ovarian is 108%; in the test on IGROV1 ovarian, 122%; in the test with OVCAR-3 ovarian, 114%; in the test with HS 578T breast, 93.4%; in the test on NCI/ADR-RES ovarian it was 81.7%.

On to `COc1ccc(NC(=O)COc2ccccc2)c(C(N)=O)c1`, for which the growth with SK-MEL-2 melanoma was 35.9%; in the test on SN12C renal, 44.4%; in the test with UO-31 renal, 57%; with ACHN renal, 55.7%; in the test on CAKI-1 renal it was 49%; in the test on A498 renal, 9.39% (active). Also, the growth is 6.03% (active) with CCRF-CEM leukemia; 20.1% in the test on MOLT-4 leukemia; 24.5% with SR leukemia; 11.9% in the test with RPMI-8226 leukemia; 35.2% with OVCAR-8 ovarian; 43.6% in the test with OVCAR-5 ovarian. Further, the growth in the test with OVCAR-4 ovarian is 87.7%; with SK-OV-3 ovarian it was 4.18% (active); in the test with IGROV1 ovarian, 46%; in the test with OVCAR-3 ovarian it was 0.699% (active); with HS 578T breast, 27.9%; with NCI/ADR-RES ovarian it was 5.8% (active).
